Reference: PubChem BioAssay AID623997 (National Center for Advancing Translational Sciences (NCATS), 2012)
Records with an inconclusive call do not appear. The source made the active and inactive calls. No rule for the calls is given here.

Assay: qHTS Assay for Inhibitors of Influenza NS1 Protein Function: Mammalian Cell Viability
Settings: NS1 counter-screen; at 100 µM (top of the series)
Text: Influenza is a world-wide public health problem and emerging forms of the virus have the potential to cause a pandemic of equal or greater magnitude to the outbreaks recorded in 1918, 1957 or 1968. Vaccine development is proceeding and there also exist two classes of anti-influenza compounds. However these therapeutic modalities are neither fully effective nor widely enough available to fulfill global needs. In addition their potential usefulness against newly emergent strains is not known. Efforts are needed to develop novel agents against influenza virus, including broad-spectrum agents. Identification of small molecules that inhibit NS1 function either directly or by interfering with specific cellular pathways may be a key to increasing our defense against the virus.
We have miniaturized and optimized a cell based assay in which NS1 from influenza A is expressed in the budding yeast S. cerevisiae. NS1 is a multi-functional protein that counters the host innate immune response and facilitates viral versus cellular gene expression. Expression of NS1 causes a pronounced slow growth phenotype in yeast due to its intrinsic molecular activities. Small molecules that suppress the slow growth phenotype can be identified by a straightforward growth recovery assay using optical density (OD) as the measurement. The same yeast strain not expressing NS1 was used as positive control in the yeast growth recovery assay.
Hits resulting from this primary screen and other follow-up screens, were tested in four concentrations for this mammalian cell viability assay, using MDCK cells.
NIH Chemical Genomics Center [NCGC]
NIH Molecular Libraries Probe Centers Network [MLPCN]
Assay Submitter (PI): Daniel Engel, University of Virgina
Opaque-walled 96-well plates were seeded with […] MDCK cells per well in 100 uL medium and incubated overnight at 37 deg C. The compound was added to triplicate wells for each concentration tested and incubated for 48 h at 37 deg C. The plate was equilibrated for 30 min at room temperature and 100 uL CellTiter Glo reagent (Promega) added according to the manufacturer's protocol. The plate was shaken for 2 min and then incubated for 10 min at room temperature. Luminescence was recorded in an LMAX 384 reader (Molecular Devices) with integration time of 1 s.

Q: Which viability does the source give for `COc1cc(-c2c3c(C)nn(-c4ccccc4)c3nc3[nH]c(=O)[nH]c(=O)c23)ccc1O` here?
A: Its viability is 101% (inactive).

Q: Which viability does the source give for `COc1cc(-c2c(C#N)c(N)nc3c2c(C)nn3-c2ccc(C)cc2)cc(OC)c1OC` here?
A: The viability was 99.9% (inactive).

Q: For `COc1ccc(-c2c(C#N)c(N)nc3c2c(C)nn3-c2ccc(Cl)cc2)cc1OC`, which viability is on record?
A: The viability was 103% (inactive).

Q: For `Cc1nn(-c2ccc(F)cc2)c2nc(N)c(C#N)c(-c3ccc(O)c(O)c3)c12`, which viability is on record?
A: Its viability is 86% (inactive).

Q: With `COc1ccc(-c2ccnc3c2c(C)nn3-c2ccc(F)cc2)cc1` as the molecule, how does the viability read?
A: The viability was 114% (inactive).

Q: For `COc1cc(-c2ccnc3c2c(C)nn3-c2ccc(C(F)(F)F)cc2)ccc1O`, which viability is on record?
A: The viability was 118% (inactive).

Q: For `COc1ccc(-c2ccnc3c2c(C)nn3-c2ccc(F)cc2)cc1OC`, which viability is on record?
A: Its viability is 93.4% (inactive).

Q: Which viability does the source give for `COc1cc(-c2c(C#N)c(=O)[nH]c3c2c(C)nn3-c2ccccc2)cc(OC)c1OC` here?
A: The viability was 97.8% (inactive).

Q: With `COc1cc(-c2ccnc3c2c(C)nn3-c2ccc(F)cc2)ccc1O` as the molecule, how does the viability read?
A: Its viability is 65% (inactive).

Q: For `COc1cccc(-n2nc(C)c3c(-c4ccc(O)c(OC)c4)ccnc32)c1`, which viability is on record?
A: The viability was 124% (inactive).

Q: For `COc1cc(-c2ccnc3c2c(C)nn3-c2cccc(F)c2)ccc1O`, which viability is on record?
A: The viability was 122% (inactive).

Q: With `COc1cc(-c2c(C#N)c(N)nc3c2c(C)nn3-c2ccc(C)c(C)c2)ccc1O` as the molecule, how does the viability read?
A: Its viability is 99.3% (inactive).

Q: With `Cc1nn(-c2ccccc2)c2nc(N)c(C#N)c(-c3ccc(O)c(O)c3)c12` as the molecule, how does the viability read?
A: Its viability is 105% (inactive).

Q: With `Cc1nn(-c2ccccc2)c2nc3[nH]c(=O)[nH]c(=O)c3c(-c3ccc4c(c3)OCO4)c12` as the molecule, how does the viability read?
A: Its viability is 72.3% (inactive).

Q: For `COc1ccc(-c2c(C#N)c(N)nc3c2c(C)nn3-c2ccc(F)cc2)cc1OC`, which viability is on record?
A: The viability was 101% (inactive).

Q: Which viability does the source give for `COc1ccc(-n2nc(C)c3c(-c4ccc(O)c(OC)c4)ccnc32)cc1` here?
A: The viability was 108% (inactive).

Q: Which viability does the source give for `COc1cccc(-c2ccnc3c2c(C)nn3-c2ccc(F)cc2)c1` here?
A: The viability was 4.7% (active).

Q: For `COc1ccc(-c2c3c(C)nn(-c4ccccc4)c3nc3[nH]c(=O)[nH]c(=O)c23)cc1O`, which viability is on record?
A: The viability was 102% (inactive).

Q: For `COc1cc(-c2c(C#N)c(N)nc3c2c(C)nn3-c2ccc(Cl)cc2)cc(OC)c1OC`, which viability is on record?
A: The viability was 92.1% (inactive).

Q: With `Cc1nn(-c2ccc(Cl)cc2)c2nc(N)c(C#N)c(-c3ccc(O)c(O)c3)c12` as the molecule, how does the viability read?
A: The viability was 68.5% (inactive).

Q: Which viability does the source give for `Cc1ccc(-n2nc(C)c3c(-c4ccc(O)c(O)c4)c(C#N)c(N)nc32)cc1` here?
A: Its viability is 94.7% (inactive).

Q: Which viability does the source give for `COc1ccc(-c2c(C#N)c(N)nc3c2c(C)nn3-c2ccc(C)cc2)cc1OC` here?
A: Its viability is 103% (inactive).

Q: For `COc1cc(-c2c(C#N)c(=O)[nH]c3c2c(C)nn3-c2ccccc2)ccc1O`, which viability is on record?
A: The viability was 85.2% (inactive).

Q: For `COc1ccc(-c2c3c(C)nn(-c4ccccc4)c3nc3[nH]c(=O)[nH]c(=O)c23)cc1OC`, which viability is on record?
A: The viability was 83.5% (inactive).

Q: With `COc1cc(-c2c(C#N)c(N)nc3c2c(C)nn3-c2ccccc2)ccc1O` as the molecule, how does the viability read?
A: The viability was 101% (inactive).

Q: For `COc1ccc(-c2c(C#N)c(N)nc3c2c(C)nn3-c2ccccc2)cc1OC`, which viability is on record?
A: Its viability is 101% (inactive).

Q: With `CCOC(=O)c1cnc2c(c(C)nn2-c2ccc(F)cc2)c1-c1ccc(O)c(OC)c1` as the molecule, how does the viability read?
A: Its viability is 54.9% (inactive).

Q: For `COc1cc(-c2ccnc3c2c(C)nn3-c2cccc(C(F)(F)F)c2)ccc1O`, which viability is on record?
A: The viability was 114% (inactive).

Q: Which viability does the source give for `COc1cc(-c2c(C#N)c(N)nc3c2c(C)nn3-c2ccc(F)cc2)cc(OC)c1OC` here?
A: The viability was 90.7% (inactive).

Q: Which viability does the source give for `COc1cc(-c2c(C#N)c(N)nc3c2c(C)nn3-c2ccc(F)cc2)ccc1O` here?
A: The viability was 88% (inactive).

Q: Which viability does the source give for `COc1cc(-c2c3c(C)nn(-c4ccccc4)c3nc3[nH]c(=O)[nH]c(=O)c23)cc(OC)c1O` here?
A: Its viability is 98.6% (inactive).

Q: For `COc1cc(-c2c(C#N)c(N)nc3c2c(C)nn3-c2ccc(C)cc2)ccc1O`, which viability is on record?
A: Its viability is 94% (inactive).

Q: With `COc1cc(-c2c(C#N)c(N)nc3c2c(C)nn3-c2ccc(C)c(C)c2)cc(OC)c1OC` as the molecule, how does the viability read?
A: The viability was 90.8% (inactive).
